Assay outcomes: PubChem BioAssay, The Scripps Research Institute Molecular Screening Center
M1 antag: human M1 muscarinic receptor antagonists, primary screen, CHO-K1 cells, Fluo-8 calcium fluorescence, 1536-well; CHO-K1 hM1, ACh EC80 antagonist; 1.3% of 360,000 active; AID 588852, 2011; inhibition, % at 3 µM; Muscarinic acetylcholine receptor M1 (Homo sapiens), P11229;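 active = percent inhibition above its own plate's cutoff, namely the mean of that plate's compound wells plus 3 SD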;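 note: peak over basal fluorescence ratio during 140 s after agonist addition; 0% = ACh EC80 plus DMSO and 100% = DMSO alone without agonist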
Target sequence (P11229 whole entry, looked up): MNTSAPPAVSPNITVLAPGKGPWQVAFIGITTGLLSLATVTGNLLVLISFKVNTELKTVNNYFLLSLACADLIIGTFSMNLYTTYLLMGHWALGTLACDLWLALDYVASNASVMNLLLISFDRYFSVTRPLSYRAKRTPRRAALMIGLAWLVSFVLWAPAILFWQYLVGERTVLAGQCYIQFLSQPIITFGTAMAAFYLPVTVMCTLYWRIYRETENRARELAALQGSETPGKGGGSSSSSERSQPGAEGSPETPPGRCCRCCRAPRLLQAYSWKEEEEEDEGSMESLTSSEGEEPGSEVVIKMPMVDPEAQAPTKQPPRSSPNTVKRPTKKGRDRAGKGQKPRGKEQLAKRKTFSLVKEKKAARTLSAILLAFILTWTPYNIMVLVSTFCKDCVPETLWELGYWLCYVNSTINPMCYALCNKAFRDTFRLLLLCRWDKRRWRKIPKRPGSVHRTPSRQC
CHO-K1 Ca ag: counter-screen for M1 agonists: effect in parental CHO-K1 cells; Fluo-8 calcium fluorescence; scaled to maximal ATP response, vehicle zero; activation, % at 3 µM; 0.48% of 360,000 active; in the data active = activation above about 15%;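 note: untransfected CHO-K1 host cells lacking M1 receptor as counterscreen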
CHO-K1 Ca antag: M1 antagonist counterscreen hit in parental CHO-K1 cells; ATP-induced calcium, Fluo-8 fluorescence; inhibition, % at 3 µM; 0.6% of 360,000 active;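 active = inhibition above a per-plate cutoff, the plate's mean sample inhibition plus 3 SD, cut at about 24% in these data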;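 note: 0% = DMSO plus EC80 ATP and 100% = DMSO alone without ATP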
M1 ag: human M1 muscarinic receptor agonists, primary screen, Fluo-8 calcium fluorescence, CHO-K1 cells, HTS; Muscarinic acetylcholine receptor M1 (Homo sapiens), P11229; 0.33% of 360,000 active; activation, % at 3 µM; AID 588814, 2011; CHO-K1 hM1, agonist mode; 0% DMSO, 100% acetylcholine EC100;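 active = activation above the run's mean compound activation plus 3 SD, cut at about 16% in these data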;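 note: peak over basal fluorescence ratio within a 140 s kinetic read after compound addition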
M1 PAM: human M1 muscarinic receptor positive allosteric modulators, primary screen, CHO-K1 cells, Fluo-8 calcium fluorescence, 1536-well; AID 588819, 2011; 0.088% of 360,000 active; CHO-K1 hM1, ACh EC20; 0% = ACh EC20, 100% = maximal ACh; activation, % at 3 µM; in the data active = activation above about 19%, passing the limit was not always enough
M1 PAM parental: nonselective calcium activators in parental CHO-K1 cells, primary screen, counter-screen for M1 PAM project, cell-based, Fluo-8 calcium fluorescence, full deck, 1536-well; activation, % at 3 µM; ATP EC20; 0% at ATP EC20, 100% at ATP max; AID 602247, 2012; 0.02% of 360,000 active;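 active = activation above the run cutoff, the mean activation of all test compounds plus 3 SD, cut at about 40% in these data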;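 note: peak over basal fluorescence ratio in a 140 s read after ATP addition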
Numbers without * were called inactive. Rows were chosen to be rich in hits. Some 2.4% of all compounds tested hit in one or more screens of this group.

SMILES	M1 antag	CHO-K1 Ca ag	CHO-K1 Ca antag	M1 ag	M1 PAM	M1 PAM parental
CN1C(CC(=O)Nc2ccc(Cl)cc2Cl)c2ccccc2CC1(C)C (stereo not drawn)	34*	0	-9	-9	-20	13
CCCN(Cc1ccc(N(CC)CC)cc1)CC1CC1	52*	0	3	-15	-32	-9
c1ccc(-c2ccc(OCCCNC3CCCC3)cc2)cc1	36*	14	14	0	-29	-7
COc1ccc(N2CCN(CC(O)COC(c3ccccc3)c3ccccc3)CC2)cc1 (stereo not drawn)	25	2	-1	-11	-30	11
Cc1cc(CN(C)C(=O)c2cc(COc3ccc4ncccc4c3)on2)on1	19	13	9	3	-9	3
C/C(=N\NC(=O)c1c(Cl)c(C)nn1C)c1ccc(NC(=O)c2ccncc2)cc1	-2	0	9	-6	3	7
CCOC(=O)c1ccc(NC(=O)C(=O)NCCc2ccc(OC)cc2)cc1	0	0	0	-5	13	27
CCCCNC(=O)c1ccc2nc(CC)c(N(C)Cc3ccc(OC)cc3)n2c1	6	1	-5	-7	-10	7
CCCCCCCCCCOC(=O)Cn1c(COc2ccccc2C)[n+](C)c2ccccc21	86*	0	-1	-10	-30	4
CC1(C)CC(=O)C2=C(C1)N=C1SCCC(=O)N1C2c1ccccc1 (stereo not drawn)	36*	0	-11	-8	-15	0
CCCCCN1CN(S(=O)(=O)c2cccs2)c2nc3ccccc3nc21	-13	0	-15	-2	6	11
CN(Cc1ccccc1OCCO)CC1CCCN(CCc2ccc(Cl)cc2)C1 (stereo not drawn)	51*	1	13	-9	-28	-8
CC(C)(C#CCN1CCCCC1)OCCOC(c1ccccc1)c1ccccc1	99*	0	-10	-9	-26	8
Cc1ccc(NC(=O)COc2ccccc2C(N)=O)cc1S(=O)(=O)N1CCCCCC1	33*	15	27*	0	-15	-22
COc1ccc(NC(=O)c2cccc(N3C(=O)C4C5C=CC(C6CC56)C4C3=O)c2)cc1 (stereo not drawn)	20	15*	8	5	-15	-19
Cc1ccc(S(=O)(=O)N2Cc3ccccc3CC2C(N)=O)cc1 (stereo not drawn)	6	0	-3	-4	-6	-12
CCOC(=O)N1CCC(N2CCN(CCC(C)C)C(CCO)C2)CC1 (stereo not drawn)	41*	1	-1	-9	-21	22
O=C(Nc1ccc(C(=O)NCCCN2CCN(c3ccc(F)cc3)CC2)cc1)C1=CSCCO1	-6	13	23	17*	-1	7
CCOc1cccc(-c2c(C(=O)N/N=C/c3ccc(Br)cc3)nnn2-c2nonc2N)c1	6	1	1	19*	22	-5
CCC(=O)N(C)CCc1cc2c(c(OC)c1/C=N/NC(=O)c1ccc(Br)cc1)OCO2	-8	4	-7	-4	0	7
COc1ccccc1NS(=O)(=O)c1ccc(C)c(C(=O)N2CCCC2)c1	-18	0	-20	2	26*	8
NC(=O)c1cc2ccc(O)cc2oc1=Nc1ccccc1	-20	2	24*	9	5	-8
CNc1ccc2ncc(-c3ccccc3NC(C)=O)n2n1	-6	0	-6	-3	4	-4
CCOC(=O)N1CCC(NC(=O)c2cccc3c2C(=O)N(CCOC)C3)CC1	9	0	-1	-4	-10	-1
CCN(CC)c1c(C)nc2ccc(C(=O)Nc3cc(-c4ccccc4)ccc3OC)cn12	6	0	14	-6	-4	-9
SMILES	M1 antag	CHO-K1 Ca ag	CHO-K1 Ca antag	M1 ag	M1 PAM	M1 PAM parental
Cc1ccc2c(c1)[C@H]1[C@H](CO2)[C@H](c2ccccc2)[C@]2(C)C(=O)N(C)CC(=O)N12	-14	0	14	5	8	-3
O=C(C(Cc1ccccc1)n1cccc1)N1CCCCC1 (stereo not drawn)	-9	0	-2	-5	8	14
Cc1[nH][nH]c(=O)c1C=NCc1cccnc1	3	1	4	-4	5	20
CCCC(=O)Nc1ccc(NC(=O)c2ccccc2Cl)nc1	22	0	24*	-2	-9	-7
O=C(Nc1cc(Cl)cc(Cl)c1)Nc1cnccn1	26	1	30*	2	-8	-28
CC(=O)c1ccc(OCCCC(=O)NCC(c2ccco2)N(C)C)cc1 (stereo not drawn)	0	0	25*	-5	0	-8
C[N+](C)(C)CCOC(=O)C1(c2ccccc2)CCCC1	99*	1	-12	-5	-22	16
COc1ccc2[nH]cc(CCNS(=O)(=O)c3ccc(C)cc3)c2c1	-6	26*	2	14	5	14
COc1ccc(C(=O)NCCn2cc(SCC(N)=O)c3ccccc32)cc1	-12	3	-10	4	4	10
CC(=O)c1c(C)[nH]c(C(=O)C(C)Sc2nnc(NC3CC3)s2)c1C (stereo not drawn)	17	10	0	-1	-10	-19
Cc1ccc(C(=O)Nc2cccc(C(F)(F)F)c2)cc1NC(=O)c1csc(-c2ccncc2)n1	5	0	4	-2	-6	-10
Oc1ccc(Cl)cc1C=Nc1ccc2c3c(cccc13)CC2	17	44*	32*	22*	-1	2
C1CN(CCN2CCOCC2)CCN1	-15	1	-3	1	16	13
CCCCCCCCCC[n+]1cccc(C(=O)N(CC)CC)c1	42*	0	-3	-9	-25	9
Cn1c(N)c(-c2ccccc2)c2ccc([N+](=O)[O-])cc2c1=O	42*	16*	-5	62*	-24	-6
O=C(Cn1ncc2ccccc2c1=O)Nc1cccc(C(F)(F)F)c1	1	0	-10	-4	0	-1
O=C(NC(c1ccc(F)cc1)c1ccc2ccccc2n1)C1CCN(Cc2ccc3ccccc3n2)CC1 (stereo not drawn)	5	1	-7	-6	-6	14
O=C1N/C(=C/c2cccn2-c2ccc(F)cc2)C(=O)N1Cc1ccccc1F	-9	-1	25*	2	12	-13
